Screening data as filed in PubChem BioAssay.
KDM5B inh = blocks human KDM5B histone demethylase activity; KDM5B demethylase, FDH-coupled NADH fluorescence (FDH is formaldehyde dehydrogenase); AID 1347165; 2.6% of 220,000 active; Potency, µM (highest dose often 57.7 µM), actives largely listed as inhibitors; active means well fitted inhibition curve with a large enough effect; further: 0% is about no effect; nearly all actives have a fitted effect of over 70% in size
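Coupled FDH/NAD⁺ fluorescence readout. KDM5BΔAP 200 nM final; compound titration, 10 min RT preincubation; substrate mix 12.5 µM H3K4me3, 25 µM 2-OG, 50 µM Fe(II), 100 µM ascorbate, 0.25 mM NAD⁺, 0.25 U/mL FDH; ΔRFU over 30 min.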
* hit, by the source's call; i = inactive. Many of the other results were omitted from the sample, so hits are more common in it than they were. Potency means the concentration at half of the fitted maximal effect.

SMILES	KDM5B inh
O=C(Nn1cnnc1)c1ccccc1Br	i
CC1CCC/C(=N/NC(=O)C2CC2)C1 (centres undefined)	i
Cc1ccc(Cn2c(NCCc3ccc(F)cc3)nc3c2c(=O)n(C)c(=O)n3C)cc1	i
O=C(NCc1ccccc1)[C@H]1CN(Cc2ccccc2)C[C@H]1C(=O)O	i
Cc1cc(C)c(CNC(=O)c2cc(-c3cnn(C)c3C)cc3c2OCCN3C)c(=O)[nH]1	32µM*
COc1cccc(N2CCN(C(=O)c3cc(NC(=O)C(C)C)cc4nc(C)ccc34)CC2)c1	i
Cc1ccc(Sc2ccc(Sc3ccc(C)cc3)c(C#N)c2)cc1	i
Cc1cccc(/C=N/Nc2cc(C(F)(F)F)ccc2Cl)c1	i
CCCCCn1nc(C(=O)Nc2nc(-c3cc(OC)ccc3OC)cs2)c2ccccc2c1=O	i
CC1(c2ccccc2)N(Cc2ccccc2F)C(=O)OC12CCN(C(=O)c1cnccn1)CC2 (centres undefined)	i
Cc1cc2ccccc2n1CC(=O)N(Cc1ccccc1)C1CC1	i
N#Cc1ccc(C(=O)Nc2ccccc2C(=O)NCCc2ccccc2)cc1	i
CN(c1cccc(F)c1)S(=O)(=O)c1c(-c2ccc(F)cc2)csc1C(=O)NCc1ccco1	i
CNC(=O)[C@@H]1CN(C(=O)c2sccc2C)C[C@H]1c1nc(COC)no1	i
O=C(c1ccc(OCc2cn3ccccc3n2)cc1)N1CCN(C(=O)c2cccs2)CC1	i
O=C(NCCc1ccccn1)c1cccc(F)c1	i
Cc1cccc2c(C(=O)O)cc(-c3cccnc3)nc12	i
CCN1CCN(C(=O)c2cc3ccc(OC)cc3[nH]2)CC1	i
C#CCNC(=O)CN1CCN(C(=O)c2ccc(F)cc2)CC1	i
COc1ccc(Nc2nc(N)c(C(=O)c3ccc(OC)c(OC)c3OC)s2)cc1	i
O=C(CN1C(=O)NC(c2ccc(Cl)cc2)C2=C1COC2=O)Nc1cc(F)cc(F)c1 (centres undefined)	i
CCN1CCN(C(=O)c2ccc3nccn3c2)CC1	i
O=C(O)c1ccc(Br)cc1C(=O)O	i
CCn1ncc(C(=O)N[C@@H]2CN(c3ccccn3)C[C@H]2CN(C)C)c1C	32µM*
N#Cc1ccc(COc2ccc(Br)cc2Br)cc1	i
SMILES	KDM5B inh
CN1CCC2(C1)CN(CC1CCOCC1)c1ccc(C(=O)NCCCO)cc12 (centres undefined)	35µM*
O=C(c1cc(-c2ccccc2Cl)nc2ccccc12)N1CCOCC1	i
CCc1noc(-c2cccn3c(CNC(=O)c4cc(Cl)ccc4F)nnc23)n1	28µM*
O=C(CCCc1c[nH]c2ccccc12)N1CCCC1c1ccc(F)cc1 (centres undefined)	i
Cc1ccc(NC(=S)NCC(C)(C)N2CCCCC2)cc1Cl	i
CCCCCCCCOC(=O)C1C(c2ccccc2)C(C(=O)O)C1c1ccccc1 (centres undefined)	i
COc1ccc2[nH]c(=O)c(CCC(=O)O)cc2c1	28µM*
O=C(OCc1cc(=O)n2nc(-c3cccs3)sc2n1)c1cccc(Cl)c1	i
CCC(C)(C)NC(=O)CC(NC(N)=O)c1ccccc1C (centres undefined)	i
Cc1ccncc1-c1c(C)nn2c1N(C(=O)c1scnc1C)CCC2	i
O=C(CCCc1nc2ccccc2[nH]1)N1CCc2c(nc3cc(-c4ccccc4)[nH]n3c2=O)C1	32µM*
COc1ccc(C(=O)NCCc2noc(-c3ccccc3)n2)cc1F	i
COc1ccc(-c2nc(Cn3c(-c4ccc(Cl)cc4)nc(C)c(CCO)c3=O)c(C)o2)cc1	i
O=C(c1ccc2c(=O)n(-c3cccc(Cl)c3)cnc2c1)N1CCSCC1	i
COc1ccc(CCN2CCC(CN(C)C(=O)c3ccccc3SC)CC2)cc1	i
CCN(CC)Cc1cnc2c(C(=O)N3CCCC(COC)C3)cnn2c1 (centres undefined)	i
COc1ccccc1-c1nc(-c2c(C)noc2C)cc2cc(CN(C)C)oc12	35µM*
COc1ccc(CCNC(=O)c2nc(SCc3ccccc3F)ncc2Cl)cc1OC	i
COc1ccc(C(=O)N/C(=C\c2cc3ccc(OC)cc3nc2Cl)C(=O)N(C)C)cc1	i
CC1CCN(S(=O)(=O)c2ccc(NC(=O)C3CC(=O)N(CCc4ccc(F)cc4)C3)cc2)CC1 (centres undefined)	i
CN(C)C[C@@H]1CN(c2ncccn2)C[C@H]1NC(=O)c1ccc(Cl)s1	28µM*
Cc1ccc(C)c(-c2[nH]ncc2CN2CCCC(CO)(CCc3ccccc3)C2)c1 (centres undefined)	i
O=C(NCc1c[nH]c2ncccc12)c1cccc(Br)c1	i
O=c1[nH]c(=O)n(Cc2ccccc2)c2c1C(C(F)(F)F)(C(F)(F)F)N=C(c1ccccn1)N2	i
O=C(N[C@H]1CCN2C(=O)c3cc(-c4cccs4)ccc3NC(=O)[C@H]12)c1cccs1	32µM*
CC(C)c1ccc(/C=N/NC(=O)Cc2ccccc2)cc1	i
